Reference: PubChem BioAssay (NCATS)
Inconclusive results are not listed. Where a call stands in place of a potency, no number is given. The source made the active and inactive calls. Calls follow the shape of the full dose curve.

Assay: Primary qHTS for inhibitors of MERS-S pseudo-typed particle cell entry (AID 1479149); also: nearly all actives have a fitted effect of over 60% in size
Conditions: MERS-S pseudotyped particle entry, luciferase; series mostly up to 57.1 µM

Compound | Potency | outcome
C/C=C/c1ccc(OC)cc1 | inactive | 
CCOC(=O)c1ccc(C#Cc2ccc3c(c2)C(C)(C)CCS3)nc1 | inactive | 
C#C[C@]1(O)CC[C@H]2[C@@H]3CCc4cc(OC)ccc4[C@H]3CC[C@@]21C | inactive | 
C/C(=C(\CCOP(=O)(O)O)SC(=O)c1ccccc1)N(C=O)Cc1cnc(C)nc1N |  | inactive [at 5.34 µM]
OCC(CO)N[C@H]1C[C@](O)(CO)[C@@H](O)[C@H](O)[C@H]1O | inactive | 
CCCc1nc(C)c2c(=O)[nH]c(-c3cc(S(=O)(=O)N4CCN(CC)CC4)ccc3OCC)nn12 | inactive | 
CC(=O)O[C@H]1C[C@@H]2CC[C@@H]3[C@H](CC[C@@]4(C)[C@H]3C[C@H]([N+]3(C)CCCCC3)[C@@H]4OC(C)=O)[C@@]2(C)C[C@@H]1N1CCCCC1 | inactive | 
CCCOc1ccc(C(=O)OCCN(CC)CC)cc1N | inactive | 
C[C@@H](O)[C@H](N)C(=O)O | inactive | 
CN(C)[C@@H]1C(=O)C(C(=O)NCN2CCCC2)=C(O)[C@@]2(O)C(=O)C3=C(O)c4c(O)cccc4[C@@](C)(O)C3C[C@@H]12 (some centres undefined) | inactive | 
C[C@H](N)C(=O)N[C@@H](C)C(=O)NC1[C@H]2CN(c3nc4c(cc3F)c(=O)c(C(=O)O)cn4-c3ccc(F)cc3F)C[C@@H]12 (some centres undefined) | inactive | 
CCOCC(O)COc1ccc(NC(=O)CC[S+](C)C)cc1 (centres undefined) | inactive | 
C#C[C@]1(O)CC[C@H]2[C@@H]3[C@H](C)CC4=C(CCC(=O)C4)[C@H]3CC[C@@]21C | inactive | 
N[C@H](C(=O)O)[C@@H](O)c1ccc(O)c(O)c1 | inactive | 
